Data published in PubChem BioAssay AID1159580 (chemical genetic matrix, 2015).
“And” between values parts separate entries of the source, which are not always exact repeats. Equal entries are not always repeated. Among all 5,500 compounds or so, about 2,000 (36%) were called active. About 18% were inconclusive and are not listed. Cut-off read from the data, not from the text of the source: active = normalized growth mostly below about 0.91 (no sharp cut-off); inconclusive = no clear call, values can overlap the other calls; inactive = mostly above about 0.92. The list shows a part of the results.

Assay: chemical genetic growth profiling, strain panel (AID 1159580);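 note: tested at 20 µM; growth read once vehicle control cultures reached saturation at 30 °C; 1 = growth at the plate median or of vehicle wells; lower values mean less growth of the strain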
Conditions: S. cerevisiae deletion strains, growth OD

Measured: normalized growth

Nc1ncnc2c1ncn2[C@@H]1O[C@H](CO)[C@@H](O)[C@H]1O
inactive: locus YAL021C, strain ccr4, stronger effect = lower value 0.97 | locus YAL026C, strain drs2, stronger effect = lower value 0.989 | locus YAL030W, strain snc1, stronger effect = lower value 0.995 | locus YBL061C, strain skt5, stronger effect = lower value 0.98 | locus YBR009C, strain hhf1, stronger effect = lower value 0.987 | locus YBR021W, strain FUR4, stronger effect = lower value 1.13 | locus YBR023C, strain chs3, stronger effect = lower value 0.972 | locus YBR171W, strain sec66, stronger effect = lower value 0.968 | locus YBR229C, strain ROT2, stronger effect = lower value 0.951 | locus YBR231C, strain swc5, stronger effect = lower value 1 | locus YBR279W, strain paf1, stronger effect = lower value 0.991 | locus YCL011C, strain gbp2, stronger effect = lower value 0.975 | locus YCL016C, strain dcc1, stronger effect = lower value 0.953 | locus YCL029C, strain bik1, stronger effect = lower value 0.972 | locus YCL061C, strain MRC1, stronger effect = lower value 0.966 | locus YCL069W, strain vba3, stronger effect = lower value 0.985 | locus YCR088W, strain abp1, stronger effect = lower value 0.994 | locus YDL005C, strain med2, stronger effect = lower value 0.992 | locus YDL035C, strain GPR1, stronger effect = lower value 0.987 | locus YDL040C, strain nat1, stronger effect = lower value 0.99 | locus YDL074C, strain BRE1, stronger effect = lower value 1.02 | locus YDL101C, strain DUN1, stronger effect = lower value 0.97 | locus YDL134C, strain PPH21, stronger effect = lower value 0.983 | locus YDL185W, strain tfp1, stronger effect = lower value 0.955 | locus YDL192W, strain arf1, stronger effect = lower value 0.982 | locus YDR001C, strain nth1, stronger effect = lower value 0.986 | locus YDR069C, strain doa4, stronger effect = lower value 1.02 | locus YDR101C, strain arx1, stronger effect = lower value 1.03 | locus YDR137W, strain rgp1, stronger effect = lower value 0.96 | locus YDR159W, strain sac3, stronger effect = lower value 0.994 | locus YDR162C, strain NBP2, stronger effect = lower value 0.948 | locus YDR195W, strain ref2 1.01 | locus YDR297W, strain sur2, stronger effect = lower value 0.985 | locus YDR318W, strain mcm21, stronger effect = lower value 0.973 | locus YDR334W, strain swr1, stronger effect = lower value 0.986 | locus YDR335W, strain msn5, stronger effect = lower value 0.987 | locus YDR388W, stronger effect = lower value 0.948 | locus YDR392W, strain spt3, stronger effect = lower value 0.904 | locus YDR502C, strain sam2, stronger effect = lower value 0.997 | locus YEL003W, strain gim4, stronger effect = lower value 0.994 | locus YEL037C, strain rad23, stronger effect = lower value 0.99 | locus YEL061C, strain CIN8 (second series), stronger effect = lower value 0.987 | locus YEL061C, strain CIN8, stronger effect = lower value 0.986 | locus YER015W, strain faa2, stronger effect = lower value 0.986 | locus YER016W, strain bim1, stronger effect = lower value 0.997 | locus YER110C, stronger effect = lower value 0.975 | locus YER111C, strain swi4, stronger effect = lower value 0.977 | locus YER155C, strain BEM2 (second series), stronger effect = lower value 1.01 | locus YER155C, strain BEM2, stronger effect = lower value 0.974 | locus YER167W, strain BCK2, stronger effect = lower value 0.988 | locus YFR010W, strain ubp6, stronger effect = lower value 0.99 | locus YGL078C, strain dbp3, stronger effect = lower value 0.986 | locus YGL086W, strain mad1, stronger effect = lower value 1.03 | locus YGL167C, strain pmr1, stronger effect = lower value 0.981 | locus YGL173C, strain kem1, stronger effect = lower value 0.98 | locus YGL227W, strain vid30, stronger effect = lower value 0.987 | locus YGL240W, strain doc1, stronger effect = lower value 0.989 | locus YGL248W, strain PDE1, stronger effect = lower value 0.979 | locus YGL253W, strain hxk2, stronger effect = lower value 0.988 | locus YGR135W, strain pre9, stronger effect = lower value 0.975 | locus YGR229C, strain SMI1, stronger effect = lower value 1 | locus YGR252W, strain gcn5, stronger effect = lower value 0.959 | locus YHR013C, strain ard1, stronger effect = lower value 0.955 | locus YHR027C, strain rpn1, stronger effect = lower value 0.981 | locus YHR030C, strain SLT2, stronger effect = lower value 0.994 and 1.01 | locus YHR079C, strain IRE1 (second series), stronger effect = lower value 0.982 | locus YHR079C, strain IRE1, stronger effect = lower value 1.03 | locus YHR094C, strain hxt1, stronger effect = lower value 0.97 | locus YHR129C, strain ARP1, stronger effect = lower value 0.995 | locus YHR142W, strain chs7, stronger effect = lower value 0.939 | locus YHR200W, strain rpn10, stronger effect = lower value 0.986 | locus YIL066C, strain RNR3, stronger effect = lower value 0.978 | locus YIL073C, strain SPO22, stronger effect = lower value 0.947 | locus YIL125W, strain kgd1, stronger effect = lower value 0.98 | locus YIR030C, strain dcg1, stronger effect = lower value 0.976 | locus YJL092W, strain hpr5, stronger effect = lower value 0.984 | locus YJL095W, strain BCK1 (second series), stronger effect = lower value 0.987 | locus YJL095W, strain BCK1, stronger effect = lower value 0.983 and 1.02 | locus YJL115W, strain asf1, stronger effect = lower value 0.987 | locus YJL129C, strain trk1, stronger effect = lower value 0.972 | locus YJL134W, strain LCB3, stronger effect = lower value 0.985 | locus YJL154C, strain vps35, stronger effect = lower value 0.999 | locus YJL164C, strain tpk1, stronger effect = lower value 0.981 | locus YJL166W, strain qcr8, stronger effect = lower value 0.969 | locus YJL168C, strain set2, stronger effect = lower value 0.99 | locus YJL187C, strain SWE1 (second series), stronger effect = lower value 0.968 | locus YJL187C, strain SWE1, stronger effect = lower value 0.992 | locus YJR043C, strain POL32, stronger effect = lower value 0.992
